# Reference: PMC5700166
# Residue numbers refer to the chain shown, from its start.
# Assays:
# Test in all cases: protein-binding microarray (PBM); PBM: ~300 nM protein, 6 mM HEPES pH 7.8, 80 mM KCl, 0.5 mM EDTA, 0.5 mM EGTA, 6% glycerol, 35 ng/ul poly-dIdC, 1% milk, 1 h, room temperature; Ap Aiptasia and Nv Nematostella (sea anemones) / Co Capsaspora / Aq Amphimedon (sponge) / Dm Drosophila / Hu human; RHD is the Rel homology domain; high values mean tight binding
# Settings in all cases: dsDNA, one strand shown
# GST-Ap-NF-kB RHD = molecular target: T1, GST-Ap-NF-kB RHD (Exaiptasia pallida (Aiptasia), UniProt A0A913YAJ5 2-422)
# T1 sequence: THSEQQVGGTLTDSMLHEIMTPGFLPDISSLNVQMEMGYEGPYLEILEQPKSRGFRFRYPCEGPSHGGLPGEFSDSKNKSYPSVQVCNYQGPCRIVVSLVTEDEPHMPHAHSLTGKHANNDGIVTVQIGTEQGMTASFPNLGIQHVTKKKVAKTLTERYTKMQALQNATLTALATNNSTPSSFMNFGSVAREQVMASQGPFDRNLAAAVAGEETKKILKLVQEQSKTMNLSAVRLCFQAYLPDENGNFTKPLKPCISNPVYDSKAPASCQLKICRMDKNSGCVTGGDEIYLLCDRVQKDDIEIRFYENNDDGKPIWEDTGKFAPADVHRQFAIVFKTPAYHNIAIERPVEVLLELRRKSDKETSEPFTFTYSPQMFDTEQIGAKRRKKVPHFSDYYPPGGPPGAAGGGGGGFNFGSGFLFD
# [1] = molecular target: T2, GST-Nv-NF-kB (Cys allele) (Nematostella vectensis, UniProt E5G601 2-411)
# T2 sequence: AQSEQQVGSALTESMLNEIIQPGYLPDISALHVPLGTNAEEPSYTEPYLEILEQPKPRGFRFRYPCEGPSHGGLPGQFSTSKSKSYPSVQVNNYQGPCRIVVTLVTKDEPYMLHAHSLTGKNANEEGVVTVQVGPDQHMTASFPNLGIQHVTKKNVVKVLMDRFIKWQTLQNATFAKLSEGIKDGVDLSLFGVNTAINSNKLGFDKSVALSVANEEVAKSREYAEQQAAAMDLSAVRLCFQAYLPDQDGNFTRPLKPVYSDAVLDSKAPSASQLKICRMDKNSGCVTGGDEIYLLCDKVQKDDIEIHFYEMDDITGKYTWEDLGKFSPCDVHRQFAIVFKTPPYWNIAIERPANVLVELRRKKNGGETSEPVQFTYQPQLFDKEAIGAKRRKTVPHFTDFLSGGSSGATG
# [2] = molecular target: T3, GST-Nv-NF-kB (Ser allele) (Nematostella vectensis, UniProt A7UNT2 2-411)
# T3 sequence: T2 sequence with Q21R, C66S, S207N, E215Q, V217A, E225K, A268E, D399E
# GST-Co-NF-kB = molecular target: T4, GST-Co-NF-kB (Capsaspora owczarzaki, UniProt F1ARL5 200-546)
# T4 sequence: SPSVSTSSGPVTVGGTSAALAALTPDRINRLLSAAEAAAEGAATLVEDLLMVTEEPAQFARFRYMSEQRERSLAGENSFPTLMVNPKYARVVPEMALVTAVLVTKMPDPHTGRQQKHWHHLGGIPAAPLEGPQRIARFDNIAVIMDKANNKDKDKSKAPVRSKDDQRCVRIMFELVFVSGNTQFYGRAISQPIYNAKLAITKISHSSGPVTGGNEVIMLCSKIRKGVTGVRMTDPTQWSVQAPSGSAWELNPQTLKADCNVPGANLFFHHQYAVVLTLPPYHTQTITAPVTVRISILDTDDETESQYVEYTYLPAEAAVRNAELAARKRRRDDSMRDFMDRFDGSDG
# GST-Dm-Relish = molecular target: T5, GST-Dm-Relish (Drosophila melanogaster, UniProt Q94527 99-473)
# T5 sequence: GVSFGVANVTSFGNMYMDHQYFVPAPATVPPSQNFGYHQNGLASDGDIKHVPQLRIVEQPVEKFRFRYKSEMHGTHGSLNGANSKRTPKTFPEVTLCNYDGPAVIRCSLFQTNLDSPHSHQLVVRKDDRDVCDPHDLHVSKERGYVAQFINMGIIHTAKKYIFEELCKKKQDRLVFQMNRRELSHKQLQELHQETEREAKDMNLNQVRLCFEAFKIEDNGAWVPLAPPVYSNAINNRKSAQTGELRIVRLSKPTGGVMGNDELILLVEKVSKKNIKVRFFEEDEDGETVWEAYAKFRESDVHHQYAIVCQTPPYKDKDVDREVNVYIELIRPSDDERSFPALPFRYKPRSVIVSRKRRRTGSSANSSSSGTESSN
# GST-Aq-NF-kB = molecular target: T6, GST-Aq-NF-kB (Amphimedon queenslandica, UniProt A9Y5G7 2-389)
# T6 sequence: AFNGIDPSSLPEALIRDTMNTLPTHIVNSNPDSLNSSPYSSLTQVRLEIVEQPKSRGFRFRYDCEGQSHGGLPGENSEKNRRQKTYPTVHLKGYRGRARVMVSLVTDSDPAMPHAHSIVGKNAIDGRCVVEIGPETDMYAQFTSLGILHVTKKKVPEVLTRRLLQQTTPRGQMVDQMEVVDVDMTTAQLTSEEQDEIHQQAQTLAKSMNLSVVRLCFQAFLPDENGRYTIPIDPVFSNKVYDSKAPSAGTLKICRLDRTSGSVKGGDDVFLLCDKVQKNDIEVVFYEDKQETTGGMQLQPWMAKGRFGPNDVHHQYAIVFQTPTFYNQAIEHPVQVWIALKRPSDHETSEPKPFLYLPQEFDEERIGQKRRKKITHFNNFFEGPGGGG
# GST-Hu-p50 = GST-Hu-p50 (Homo sapiens, UniProt P19838 7-356)
# GST-Hu-p50, sequence (P19838 7-356): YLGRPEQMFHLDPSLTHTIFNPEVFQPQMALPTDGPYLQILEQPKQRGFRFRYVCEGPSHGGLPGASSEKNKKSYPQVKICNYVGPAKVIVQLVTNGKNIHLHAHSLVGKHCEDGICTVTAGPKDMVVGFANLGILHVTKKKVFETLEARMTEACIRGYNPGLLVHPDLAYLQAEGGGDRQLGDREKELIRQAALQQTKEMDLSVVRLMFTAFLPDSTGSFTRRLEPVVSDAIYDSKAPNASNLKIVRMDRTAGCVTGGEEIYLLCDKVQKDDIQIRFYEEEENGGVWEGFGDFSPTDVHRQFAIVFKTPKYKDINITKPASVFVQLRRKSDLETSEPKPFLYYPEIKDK
Sequence,binding signal (GST-Ap-NF-kB RHD) [z-score],binding signal [1] [z-score],binding signal [2] [z-score],binding signal (GST-Co-NF-kB) [z-score],binding signal (GST-Dm-Relish) [z-score],binding signal (GST-Aq-NF-kB) [z-score],binding signal (GST-Hu-p50) [z-score]
CCGATTAACATCACAACTTCCCCTGATGTTAATCGGGTCTTGATTCGCTTGACGCTGCTG,6.77,8.34,9.8,5.34,6.89,6.51,6.13
CCGATTAACATCAAAAACTCCCCTGATGTTAATCGGGTCTTGATTCGCTTGACGCTGCTG,9.29,8.96,9.57,6.91,8.62,8.06,6.46
CCGATTAACATCAAATAATACCCTGATGTTAATCGGGTCTTGATTCGCTTGACGCTGCTG,3.69,5.65,5.61,1.91,3.33,6.24,4.35
CCGATTAACATCAGGGGGAAGGATGATGTTAATCGGGTCTTGATTCGCTTGACGCTGCTG,4.09,5.38,5.53,7.14,2.47,4.48,4.08
CCGATTAACATCACCCAATTCCCTGATGTTAATCGGGTCTTGATTCGCTTGACGCTGCTG,3.33,3.63,4.42,2.69,1.62,2.94,2.81
CCGATTAACATCAGACAATCCCCTGATGTTAATCGGGTCTTGATTCGCTTGACGCTGCTG,6.6,7.1,7.4,2.24,4.95,5.98,5.79
CCGATTAACATCAATTCCCCTGATGATGTTAATCGGGTCTTGATTCGCTTGACGCTGCTG,6.84,7.45,9.02,5.73,3.81,4.89,5.75
CCGATTAACATCAGGGGAAATACTGATGTTAATCGGGTCTTGATTCGCTTGACGCTGCTG,7.87,8.59,11,8.2,9.53,7.18,6.88
CCGATTAACATCAAGTATTCCCCTGATGTTAATCGGGTCTTGATTCGCTTGACGCTGCTG,8.17,9.28,8.86,7.58,7.14,6.74,5.87
CCGATTAACATCAAGGGAGTCCCTGATGTTAATCGGGTCTTGATTCGCTTGACGCTGCTG,5.78,4.59,4.3,1.18,8.56,4.92,3.72
CCGATTAACATCAGGGGAACCACTGATGTTAATCGGGTCTTGATTCGCTTGACGCTGCTG,7.59,6.92,7.26,5.2,10.4,7.58,5.33
CCGATTAACATCAGTAATCCCCATGATGTTAATCGGGTCTTGATTCGCTTGACGCTGCTG,6.5,5.74,6.91,3.87,6.04,4.5,5.31
CCGATTAACATCAGGAAAATCCCTGATGTTAATCGGGTCTTGATTCGCTTGACGCTGCTG,5.62,7.7,4.73,2.51,7.08,8.07,5.88
CCGATTAACATCAGGGAACACCCTGATGTTAATCGGGTCTTGATTCGCTTGACGCTGCTG,5.03,4.73,1.87,2.35,8.18,7.15,3.05
CCGATTAACATCAGGGGAAGTACTGATGTTAATCGGGTCTTGATTCGCTTGACGCTGCTG,7.14,8.22,9.13,5.32,10.7,7.89,6.9
CCGATTAACATCAAAAACTTCCCTGATGTTAATCGGGTCTTGATTCGCTTGACGCTGCTG,5.3,5.84,6.81,3.89,5.16,6.27,4.68
CCGATTAACATCAGCCCGGGAAATGATGTTAATCGGGTCTTGATTCGCTTGACGCTGCTG,2.45,2.27,2.11,3.24,1.04,2.09,1.28
CCGATTAACATCAGGGGATGCACTGATGTTAATCGGGTCTTGATTCGCTTGACGCTGCTG,4.3,4.83,6.02,2.97,9.57,5.85,4.77
CCGATTAACATCAATAAATCCCCTGATGTTAATCGGGTCTTGATTCGCTTGACGCTGCTG,7.78,9.33,11.6,4.45,9.26,6.63,7.71
CCGATTAACATCACGGGAATACCTGATGTTAATCGGGTCTTGATTCGCTTGACGCTGCTG,4.13,3.29,2.87,3.47,6.3,5.81,1.75
CCGATTAACATCAAACTTCCCCCTGATGTTAATCGGGTCTTGATTCGCTTGACGCTGCTG,7.75,7.86,9.14,9.35,7.36,7.49,6.72
CCGATTAACATCAGGGGTAAATATGATGTTAATCGGGTCTTGATTCGCTTGACGCTGCTG,2.7,3.39,3.87,7.48,1.66,3.06,3.84
